PubChem BioAssay (NCATS)
Records with an inconclusive call do not appear. Unmarked numbers belong to inactive results. The source made the active and inactive calls. Calls follow the shape of the dose curve; as a rule, active = well fitted inhibition curve with a large enough effect; inconclusive = small, poorly fitted or top-dose-only effect; inactive = no such curve, though single readings can be large or run the other way.

experiment: NS1 protein of Zika virus - qHTS assay to identify small molecule inhibitors in human HEK 293 cells (AID 1347053); conditions: HEK293 ZIKV MR766 infection, NS1 TR-FRET, 24 h; series mostly up to 46.1 µM; activity change, negative = inhibition: at the top concentration; also: nearly all actives have a fitted effect of over 55% in size;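 as to activity change, negative = inhibition: plate controls were infected untreated cells for no effect and uninfected cells for full effect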
Text: National Center for Advancing Translational Sciences [NCATS]
Johns Hopkins University School of Medicine
The non-structural 1 (NS1) protein of zika virus is known to associate with the viral replication complex. This cell-based TR-FRET ZIKV NS-1 assay measures the increased NS-1 protein in human HEK 293 cells after a 24-hour Zika virus infection by a TR-FRET assay readout. A decrease in the Time-resolved fluorescence energy transfer (TR-FRET) signal in this assay by small molecule treatment indicates an inhibitory effect of the small molecule on the expression of Zika virus NS1 correlating with Zika virus replication.
HEK 293 cells were cultured in EMEM (ATCC, Cat. # 30-2003) medium with 10% fetal bovine serum (GE healthcare Life Sciences, Cat. # SH30071.03), and 1% Pen/Strep (Gibco, Cat. # 15140-122). Cells were seeded in the assay plate and incubated at 37 C with 5% CO2 for 20 hours. Compounds were added to cells and incubated for one hour before addition of ZIKV MR766 strain solution to cells (MOI = 0.5). After an incubation at 37 C for 24 hours, the reagent mixture of TR-FRET ZIKV NS1 assay using two anti-ZIKV NS1 antibodies was added to assay plates. The TR-FRET signals in assay plates were measured using an Envision plate reader (PerkinElmer). Data were normalized by using the cell-containing wells without ZIKV as a negative control (0% NS-1) and wells containing ZIKV infected cells as a positive control (100% NS-1 level).
Potency is read from the fitted curve at half-maximal effect.

| SMILES | activity change, negative = inhibition | Potency |
| --- | --- | --- |
| O=C(O)c1ccccc1-c1ccc(C(F)(F)F)cc1 | -4.33% |  |
| COc1ccc2cc1Oc1cc3c(cc1OC)CC[N+](C)(C)[C@H]3Cc1ccc(cc1)Oc1c(OC)c(OC)cc3c1[C@@H](C2)[N+](C)(C)CC3 | 3.09% |  |
| CC(CN1c2ccccc2Sc2ccccc21)N(C)C (stereo not given) |  | inactive |
| CC1(C)S[C@@H]2[C@H](NC(=O)Cc3ccccc3)C(=O)N2[C@H]1C(=O)O (tested in a mixture with another compound) | 9.47% |  |
| CN(C)CCOC(C)(c1ccccc1)c1ccccn1 (stereo not given) |  | inactive |
| C[C@]12CC[C@@H]3c4ccc(O)cc4CC[C@H]3[C@@H]1CCC2=O |  | inactive |
| Oc1ccc(C(O)CNCCCCCCNCC(O)c2ccc(O)c(O)c2)cc1O (stereo not given) | -8.32% |  |
| Cn1c(=O)c2c(ncn2CC2OCCO2)n(C)c1=O | 6.14% |  |
| CN(C)CCCN1c2ccccc2Sc2ccc(Cl)cc21 |  | 7.08 µM (active) |
| O=C1c2c(O)cccc2Cc2cccc(O)c21 | -7.93% |  |
| O=c1cc[nH]c(=S)[nH]1 | 4.25% |  |
| Cc1cc(C(C#N)c2ccc(Cl)cc2)c(Cl)cc1NC(=O)c1cc(I)cc(I)c1O (stereo not given) | 28.9% |  |
| Cc1ncc([N+](=O)[O-])n1CC(O)CCl (stereo not given) | -9.38% |  |
| CC(C)(C)c1onc(OCP(=O)(O)O)c1CC(N)C(=O)O (stereo not given) | -7.79% |  |
| CC(C)C(=O)c1c(C(C)C)nn2ccccc12 |  | inactive |
| CC(C(O)c1ccc(O)cc1)N1CCC(Cc2ccccc2)CC1 (stereo not given) |  | inactive |
| Oc1cccc(O)c1 | -6.92% |  |
| O=S(=O)(O)c1cc(I)c(O)c2ncccc12 | 0.415% |  |
| Cn1cc[nH]c1=S | -9.92% |  |
| CCCCCCCCCCCCCCCCCCOCC(O)CO (stereo not given) | 9.25% |  |

| SMILES | activity change, negative = inhibition | Potency |
| --- | --- | --- |
| C#CCN(C)Cc1ccccc1 |  | inactive |
| OCC(CO)N[C@H]1C[C@](O)(CO)[C@@H](O)[C@H](O)[C@H]1O | 0.787% |  |
| NC(=O)NNc1ccccc1 | -8.33% |  |
| NCCNCCNCCN | -12.1% |  |
| O=c1cc[nH]c(=O)[nH]1 | -2.75% |  |
| CC(C)(C)C(=O)C(Oc1ccc(Cl)cc1)n1ccnc1 (stereo not given) | -0.558% |  |
| Cc1cc2nc3c(=O)[nH]c(=O)nc-3n(C[C@H](O)[C@H](O)[C@H](O)CO)c2cc1C | 7.96% [at 20.1 µM] |  |
| CCCCCCCCCCCCOS(=O)(=O)O | 3.99% |  |
| CN(C)CCCO[C@@H]1[C@H]2OC(C)(C)O[C@H]2O[C@@H]1C(O)CO (stereo not given in full) | -0.902% |  |
| C[C@H]1O[C@H](O[C@H]2[C@H](O)[C@@H](O)[C@@H](O[C@H]3[C@H](O)[C@@H](O)[C@H](O)O[C@@H]3CO)O[C@@H]2CO)[C@H](O)[C@@H](O)[C@@H]1N[C@H]1C=C(CO)[C@@H](O)[C@H](O)[C@H]1O | 0.725% |  |
| CC(C)(C)C(=O)NCCCC(=O)O | 0.656% |  |
| OC[C@H]1O[C@@H](O[C@@H]2[C@@H](CO)O[C@](O)(CO)[C@H]2O)[C@H](O)[C@@H](O)[C@H]1O | -4.4% |  |
| C[C@@H]1CN(c2c(F)c(F)c3c(=O)c(C(=O)O)cn(C4CC4)c3c2F)C[C@H](C)N1 | 0.52% [at 20.1 µM] |  |
| O=C(O)c1ccccn1 | -8.2% |  |
| Cc1cccc(Nc2cc(Cl)nc(SCC(=O)O)n2)c1C | -1.33% |  |
| Nc1nc2c(ncn2CCC(CO)CO)c(=O)[nH]1 | -24.6% |  |
| NC(N)=NCCC[C@H](N)C(=O)O |  | inactive |
| Oc1cn2c(n1)Nc1ccc(Cl)c(Cl)c1C2 | -0.534% [at 20.1 µM] |  |
| Nc1ccc(S(=O)(=O)NC(=O)c2ccccc2)cc1 | -4.9% |  |
| C[C@H](NC(CCc1ccccc1)C(=O)O)C(=O)N1CCC[C@H]1C(=O)O (stereo not given in full) |  | inactive |
